Rows were chosen to be rich in hits. Some 2% of all compounds tested hit in one or more screens of this group.
PG9 Ab binder: binders of HIV-1 gp120 antibody PG9, primary screen, biochemical, TR-FRET. inhibition, % at 6.7 µM. TR-FRET gp120-PG9 antibody binding. 360,000 compounds, 0.43% hits. HIV-1 gp120 / PG9 antibody interaction; in the data active means inhibition above about 8.5%
VLA-4 inh: inhibition in human VLA-4 binding assay, primary screen, VLA-4 allosteric modulator project, MLPCN library, flow cytometry, VLA-4 expressing cells. ligand binding flow cytometry. inhibition, % (about 7 µM as worked out from the volumes in the protocol). 330,000 compounds, 0.2% hits; in the data active means inhibition above about 50%
Rev-erbA mod: modulators of Rev-erb alpha DNA binding, primary screen, biochemical, FITC-DNA, fluorescence polarization, uHTS | Nuclear receptor subfamily 1 group D member 1 (Homo sapiens), P20393 | Rev-erbα–FITC-DNA binding, 90 min | 370,000 compounds, 0.79% hits | activity, % at 10 µM;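 active means activity above about 14%, limit read from the data; passing the limit was not always enough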;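 further: 0% = DMSO wells with 35 nM protein and 100% = DMSO wells with 750 nM protein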
ABCB6 inh 2: ABCB6 transporter inhibitors, primary screen, K562-ABCB6 cells, flow cytometry, MLPCN library; fluorescence ratio to DMSO, % at 10 µM; ATP-binding cassette sub-family B member 6 (Homo sapiens), Q9NP58; K562-ABCB6 porphyrin accumulation, 1 h; active compounds read low; 360,000 compounds, 0.19% hits;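 active means fluorescence ratio to DMSO below 75%, the collection mean minus 3 SD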;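 further: signal is porphyrin accumulated inside mitochondria; 100% equals median channel fluorescence of DMSO control wells; lower ratio means ABCB6 inhibition with less porphyrin fluorescence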
Granule exo inh: LAMP-1 surface exposure blockers, TALL-104 cells – cell-based, flow cytometry, MLPCN library, primary screen. AID 651702, 2012. 360,000 compounds, 0.66% hits. inhibition, % at 10 µM. TALL-104 LAMP-1 surface exposure; cells stimulated with thapsigargin and PMA;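 active means inhibition above about 55%, limit read from the data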
Exocytosis CP01: inhibitors of lytic granule exocytosis, confirmation, TALL-104 cells, flow cytometry, Cherry Pick01 | shares compounds with Granule exo inh | LAMP-1 externalization; stimulated with PMA plus thapsigargin | inhibition, % at 10 µM | 1,500 compounds, 11% hits; in the data active means inhibition above about 60%;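 further: 0% = stimulated vehicle wells and 100% = unstimulated wells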
Starred values were filed as active, the others as inactive; / = not tested or not shown.

SMILES	PG9 Ab binder	VLA-4 inh	Rev-erbA mod	ABCB6 inh 2	Granule exo inh	Exocytosis CP01
CCC(CC)C(=O)Nc1ccc(Sc2ccc([N+](=O)[O-])cc2)cc1	0	7	-1	94	56*	0
CN(C)CCn1c(=N)n(CC(O)c2ccc(Cl)c(Cl)c2)c2ccccc21 (configuration not stated)	0	7	-2	106	85*	-13
CN1CCN(C(=O)OCCOCCOC(=O)N2CCN(C)CC2)CC1	0	/	-7	98	60*	-4
CCc1csc(N2[C@H](CN(CCOC)S(=O)(=O)c3ccccc3[N+](=O)[O-])[C@H](c3ccccc3)[C@@H]2CO)n1	/	/	10	/	/	/
C#CCNC(=O)C[C@H]1C[C@@]2(C(=O)OC)C(=C[C@H](C(C)(C)C)O[C@@H]2C)N(CCc2ccc(OC)c(OC)c2)C1=O	1	/	2	/	/	/
CCCOc1ccc(-c2nc(N3CCN(CC)CC3)c3ccccc3n2)cc1	2	11	-3	99	82*	-10
CCOc1ccc(S(=O)(=O)N2CCCC(C(=O)Nc3cccc(C)c3)C2)cc1 (configuration not stated)	0	14	3	92	63*	-13
Cc1nc(N2CCN(C(=O)C3CC3)CC2)c2c3c(sc2n1)CC(C)CC3 (configuration not stated)	/	/	-2	/	/	/
CCC(=C(c1ccc(OC)cc1)c1ccc(OC)cc1)c1cn(CC(O)CN2CCN(C)CC2)c2ccccc12 (configuration not stated)	1	22	7	96	89*	83*
CSc1nc(C(C)C)ccc1CNC(=O)CC(C)c1ccccc1 (configuration not stated)	0	1	-4	97	63*	-4
CC(C)CC(=O)NC1(C(F)(F)F)NC(=O)N(c2ccccc2)C1=O (configuration not stated)	-2	-5	-3	101	90*	-4
CCN(CC)CC(O)Cn1c(C)c(-c2ccccc2)c2cc([N+](=O)[O-])ccc21 (configuration not stated)	-2	0	-4	97	58*	10
Cc1ccc(C(=O)NC2CCCN(c3ccc(C(F)(F)F)cn3)C2)cn1 (configuration not stated)	-1	10	3	97	-7	/
Cc1ccc(CNC(=O)C2CC(c3cccc(F)c3)=NO2)cc1 (configuration not stated)	1	-2	0	101	72*	-15
O=C(CSc1ccccn1)NC1CCCC1	/	3	/	/	/	/
Cc1cc(C(=O)CSc2nc3ccccc3[nH]2)c(C)n1CC1CCCO1 (configuration not stated)	-2	3	-6	93	90*	77*
CCc1nc2ccc(C(=O)Nc3cc(-c4ccccc4)ccc3OC)cn2c1N(CC)CCN(C)C	2	/	1	100	60*	48
COC(=O)[C@]12CCCCC=C1N(Cc1ccc(OC)cc1)C(=O)[C@@H]2CC(=O)N1CCC(c2ccccc2)CC1	/	/	3	/	/	/
O=C(Cn1nc(-c2ccccc2)ccc1=O)NCCc1cccc(F)c1	/	/	-6	/	/	/
COc1ccc(NC(=O)C2CCN(c3cc(-c4ccccc4)nc4ncnn34)CC2)cc1OC	0	-1	-6	111	2	/
O=C(CSc1nnc(-c2ccncc2)n1-c1ccc(Br)cc1)c1ccccc1	/	/	-4	/	/	/
O=C(COC(=O)c1ccc2c(c1)OCO2)NCc1ccc2c(c1)OCO2	-1	3	0	98	2	/
c1ccc(CN2CCN(C3CCCSc4ccccc43)CC2)cc1 (configuration not stated)	0	-2	-6	94	60*	-13
Cn1c(SCC(=O)c2ccccc2)nnc1-c1ccncc1	0	3	1	103	-4	/
CC1=C(C(=O)N2CCCCCC2)CC(CC(=O)NCCCCc2ccccc2)C(=O)N1CCC1=CCCCC1 (configuration not stated)	0	/	-11	95	86*	0
O=C(c1ccccc1)c1ccc2c(c1)OCCOCCOCCOCCO2	-1	2	1	99	72*	-5
O=C(CSc1nc2ccccc2o1)Nc1nc2ccc(Br)cc2s1	1	-9	4	96	1	/
Cc1ccc2nc(-c3ccc(NC(=O)CSc4nnc(-c5ccccc5)n4Cc4ccco4)cc3)sc2c1	/	/	16	/	/	/
Cc1ccccc1CNS(=O)(=O)c1ccc2c(c1)C(C)(C)C(=O)N2C	0	18	4	101	0	/
